Test results reported in PubChem BioAssay (NCI).
Where “and” joins values, the source holds several entries; their conditions need not be identical. Identical values can stand only once. About 83,000 compounds went through this panel and 20% of them were active in at least one assay; those are over-represented in the sample as a whole.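 Values shown are percent growth following 48 h exposure of cells in 96-well plates to a single concentration of compound; below 10 was considered active.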 Calls of active or inactive are those of the source.

Columns and labels:
Assay in all cases: NCI-60 one-dose screen, 48 h (100 = growth as untreated, 0 = no growth, -100 = all killed)
MOLT-4 leukemia = details: 10 µM
SR leukemia = details: 10 µM
RPMI-8226 leukemia = details: 10 µM
OVCAR-8 ovarian = details: 10 µM
OVCAR-5 ovarian = details: 10 µM
OVCAR-4 ovarian = details: 10 µM
SK-OV-3 ovarian = details: 10 µM
IGROV1 ovarian = details: 10 µM
OVCAR-3 ovarian = details: 10 µM
HS 578T breast = details: 10 µM
NCI/ADR-RES ovarian = details: 10 µM
T-47D breast = details: 10 µM
BT-549 breast = details: 10 µM
MDA-MB-435 melanoma = details: 10 µM
SW-620 colon = details: 10 µM
MCF7 breast = details: 10 µM unless noted
HCT-116 colon = details: 10 µM
HCC-2998 colon = details: 10 µM
KM12 colon = details: 10 µM

Which results are given for `NC(Cc1ccccc1)c1ccccc1` (centres undefined)?
growth (MOLT-4 leukemia): 116% (inactive) and 94.2% (inactive); growth (SR leukemia): 99.9% (inactive) and 93.7% (inactive); growth (RPMI-8226 leukemia): 111% (inactive) and 100% (inactive); growth (OVCAR-8 ovarian): 104% (inactive) and 108% (inactive); growth (OVCAR-5 ovarian): 98.5% (inactive) and 96.1% (inactive); growth (OVCAR-4 ovarian): 103% (inactive) and 112% (inactive); growth (SK-OV-3 ovarian): 101% (inactive) and 103% (inactive); growth (IGROV1 ovarian): 107% (inactive) and 101% (inactive); growth (OVCAR-3 ovarian): 112% (inactive) and 118% (inactive); growth (HS 578T breast): 98.9% (inactive) and 119% (inactive); growth (NCI/ADR-RES ovarian): 106% (inactive) and 102% (inactive); growth (T-47D breast): 95.7% (inactive) and 101% (inactive); growth (BT-549 breast): 91.1% (inactive) and 89.4% (inactive); growth (MDA-MB-435 melanoma): 106% (inactive) and 102% (inactive); growth (SW-620 colon): 112% (inactive) and 104% (inactive); growth (MCF7 breast): 97.5% (inactive) and 97% (inactive); growth (HCT-116 colon): 99.7% (inactive) and 98.4% (inactive); growth (HCC-2998 colon): 105% (inactive) and 102% (inactive); growth (KM12 colon): 104% (inactive) and 110% (inactive)

Which results are given for `CC/C(=C/c1ccc(OC)cc1)[N+](=O)[O-]`?
growth (MOLT-4 leukemia): 3.8% (active); growth (SR leukemia): 1.84% (active); growth (RPMI-8226 leukemia): -8.7% (active); growth (OVCAR-8 ovarian): 1.78% (active); growth (OVCAR-5 ovarian): 10.9% (inactive); growth (OVCAR-4 ovarian): 62% (inactive); growth (SK-OV-3 ovarian): 104% (inactive); growth (IGROV1 ovarian): 11.7% (inactive); growth (OVCAR-3 ovarian): -54.6% (active); growth (HS 578T breast): 90.2% (inactive); growth (NCI/ADR-RES ovarian): 30.3% (inactive); growth (T-47D breast): -43.7% (active); growth (MDA-MB-435 melanoma): 15.1% (inactive); growth (SW-620 colon): -76.8% (active); growth (HCT-116 colon): -81.3% (active); growth (HCC-2998 colon): 85.1% (inactive); growth (KM12 colon): 33.8% (inactive)

How did the growth (MOLT-4 leukemia) turn out when `Cc1cc(C(C)(C)c2ccc(O)c(C)c2)ccc1O` was run?
Its growth is 78.9% (inactive).

What about the growth (SR leukemia) of the same compound?
Its growth is 92.2% (inactive).

And the growth (RPMI-8226 leukemia)?
The growth was 93.6% (inactive).

And the growth (OVCAR-8 ovarian)?
The growth was 81.8% (inactive).

What about the growth (OVCAR-5 ovarian) of the same compound?
The growth was 88.1% (inactive).

And the growth (OVCAR-4 ovarian)?
The growth was 83.9% (inactive).

What about the growth (SK-OV-3 ovarian) of the same compound?
Its growth is 102% (inactive).

What about the growth (IGROV1 ovarian) of the same compound?
The growth was 106% (inactive).

And the growth (OVCAR-3 ovarian)?
The growth was 85.9% (inactive).

And the growth (HS 578T breast)?
The growth was 89.2% (inactive).

And the growth (NCI/ADR-RES ovarian)?
Its growth is 88.1% (inactive).

What about the growth (T-47D breast) of the same compound?
The growth was 81.3% (inactive).

What about the growth (BT-549 breast) of the same compound?
The growth was 108% (inactive).

And the growth (MDA-MB-435 melanoma)?
The growth was 80.4% (inactive).

What about the growth (SW-620 colon) of the same compound?
Its growth is 97.2% (inactive).

And the growth (MCF7 breast)?
The growth was 119% (inactive).

And the growth (HCT-116 colon)?
Its growth is 86.4% (inactive).

And the growth (HCC-2998 colon)?
Its growth is 104% (inactive).

And the growth (KM12 colon)?
Its growth is 92.3% (inactive).

With `[O-][n+]1ccccc1S` as the compound, how does the growth (MOLT-4 leukemia) read?
The growth was 32.1% (inactive).

What about the growth (SR leukemia) of the same compound?
The growth was 7.55% (active).

And the growth (RPMI-8226 leukemia)?
The growth was 5.89% (active).

What about the growth (OVCAR-8 ovarian) of the same compound?
Its growth is 17.2% (inactive).

What about the growth (OVCAR-5 ovarian) of the same compound?
The growth was 59.1% (inactive).

What about the growth (OVCAR-4 ovarian) of the same compound?
Its growth is 36.2% (inactive).

And the growth (SK-OV-3 ovarian)?
The growth was 91.1% (inactive).

And the growth (IGROV1 ovarian)?
The growth was 6.4% (active).

And the growth (OVCAR-3 ovarian)?
The growth was 16.9% (inactive).

What about the growth (HS 578T breast) of the same compound?
The growth was 64% (inactive).

And the growth (NCI/ADR-RES ovarian)?
The growth was 37% (inactive).

What about the growth (T-47D breast) of the same compound?
Its growth is 53.4% (inactive).

And the growth (BT-549 breast)?
Its growth is 93.5% (inactive).

What about the growth (MDA-MB-435 melanoma) of the same compound?
Its growth is 53.8% (inactive).

What about the growth (SW-620 colon) of the same compound?
The growth was 42% (inactive).

What about the growth (MCF7 breast) of the same compound?
Its growth is 25.3% (inactive).

What about the growth (HCT-116 colon) of the same compound?
The growth was -9.38% (active).

What about the growth (HCC-2998 colon) of the same compound?
The growth was 76.7% (inactive).

And the growth (KM12 colon)?
Its growth is 46.5% (inactive).

With `O=[N+]([O-])/C=C/c1ccc([N+](=O)[O-])cc1` as the compound, how does the growth (MOLT-4 leukemia) read?
The growth was 47% (inactive) and 47.8% (inactive).

And the growth (SR leukemia)?
The growth was 3.64% (active) and 20.5% (inactive).

And the growth (RPMI-8226 leukemia)?
The growth was -51.5% (active) and 17.3% (inactive).

And the growth (OVCAR-8 ovarian)?
The growth was 28% (inactive) and 92% (inactive).

And the growth (OVCAR-5 ovarian)?
Its growth is 71.7% (inactive) and 125% (inactive).

And the growth (OVCAR-4 ovarian)?
The growth was 85.6% (inactive) and 86.6% (inactive).

What about the growth (SK-OV-3 ovarian) of the same compound?
Its growth is 92.6% (inactive) and 110% (inactive).

And the growth (IGROV1 ovarian)?
Its growth is -20.2% (active) and 66.6% (inactive).

What about the growth (OVCAR-3 ovarian) of the same compound?
The growth was -98.4% (active) and 36.6% (inactive).

And the growth (HS 578T breast)?
The growth was -2.35% (active) and 93.8% (inactive).

And the growth (NCI/ADR-RES ovarian)?
Its growth is 78.7% (inactive) and 85.8% (inactive).

What about the growth (T-47D breast) of the same compound?
The growth was 48.7% (inactive) and 57.1% (inactive).

What about the growth (BT-549 breast) of the same compound?
Its growth is -75.2% (active) and 88.7% (inactive).

And the growth (MDA-MB-435 melanoma)?
Its growth is -48.9% (active) and 81.1% (inactive).

What about the growth (SW-620 colon) of the same compound?
Its growth is -72.6% (active) and 12.2% (inactive).

And the growth (HCT-116 colon)?
The growth was -93% (active) and 48.4% (inactive).

What about the growth (HCC-2998 colon) of the same compound?
The growth was -91% (active) and 98.9% (inactive).

And the growth (KM12 colon)?
The growth was -54.2% (active) and 99.7% (inactive).

Which growth (MOLT-4 leukemia) does the source give for `CCCCCCCC[N+]12CN3CN(CN(C3)C1)C2` here?
The growth was 120% (inactive).

What about the growth (SR leukemia) of the same compound?
The growth was 92.7% (inactive).

What about the growth (RPMI-8226 leukemia) of the same compound?
The growth was 90.1% (inactive).

And the growth (OVCAR-8 ovarian)?
The growth was 101% (inactive).

And the growth (OVCAR-5 ovarian)?
The growth was 96.5% (inactive).

What about the growth (OVCAR-4 ovarian) of the same compound?
The growth was 99.2% (inactive).

And the growth (SK-OV-3 ovarian)?
The growth was 103% (inactive).

What about the growth (IGROV1 ovarian) of the same compound?
The growth was 108% (inactive).

What about the growth (OVCAR-3 ovarian) of the same compound?
The growth was 97.9% (inactive).

What about the growth (HS 578T breast) of the same compound?
Its growth is 92.4% (inactive).

What about the growth (NCI/ADR-RES ovarian) of the same compound?
Its growth is 98.9% (inactive).

And the growth (BT-549 breast)?
Its growth is 94.4% (inactive).

What about the growth (MDA-MB-435 melanoma) of the same compound?
Its growth is 95% (inactive).

What about the growth (SW-620 colon) of the same compound?
Its growth is 89.7% (inactive).

What about the growth (MCF7 breast) of the same compound?
The growth was 91.4% (inactive).

What about the growth (HCT-116 colon) of the same compound?
The growth was 93.6% (inactive).

What about the growth (HCC-2998 colon) of the same compound?
The growth was 98.3% (inactive).

And the growth (KM12 colon)?
Its growth is 98.4% (inactive).

With `O=c1[nH]c2ccccc2n1C1CCN(CCCC(c2ccc(F)cc2)c2ccc(F)cc2)CC1` as the compound, how does the growth (MOLT-4 leukemia) read?
The growth was -34% (active) and 15.3% (inactive).

What about the growth (SR leukemia) of the same compound?
The growth was -50.8% (active) and -35.4% (active).

And the growth (RPMI-8226 leukemia)?
The growth was 11.2% (inactive) and 0.602% (active).

What about the growth (OVCAR-8 ovarian) of the same compound?
The growth was 44.3% (inactive).

What about the growth (OVCAR-5 ovarian) of the same compound?
Its growth is 38.3% (inactive).

And the growth (OVCAR-4 ovarian)?
Its growth is 55.6% (inactive) and 70.2% (inactive).

What about the growth (SK-OV-3 ovarian) of the same compound?
The growth was 85.8% (inactive) and 78.4% (inactive).

And the growth (IGROV1 ovarian)?
Its growth is 71.3% (inactive) and 55.5% (inactive).

What about the growth (OVCAR-3 ovarian) of the same compound?
Its growth is -74.2% (active) and 39.5% (inactive).

What about the growth (HS 578T breast) of the same compound?
Its growth is 55.2% (inactive) and -34.7% (active).

What about the growth (NCI/ADR-RES ovarian) of the same compound?
The growth was 48.3% (inactive) and 23.7% (inactive).

What about the growth (T-47D breast) of the same compound?
The growth was 55.7% (inactive) and 10.2% (inactive).

And the growth (BT-549 breast)?
The growth was 35.8% (inactive) and 18.5% (inactive).

What about the growth (MDA-MB-435 melanoma) of the same compound?
The growth was -81% (active) and 19% (inactive).

And the growth (SW-620 colon)?
The growth was -21.1% (active) and 19.2% (inactive).

And the growth (MCF7 breast)?
The growth was 65% (inactive) and 6.06% (active).

And the growth (HCT-116 colon)?
Its growth is -68.6% (active) and -39.9% (active).

What about the growth (HCC-2998 colon) of the same compound?
The growth was 7.86% (active) and -80.1% (active).

What about the growth (KM12 colon) of the same compound?
Its growth is -0.627% (active) and 25.7% (inactive).
